Data as given in ChEMBL document CHEMBL5606460, “ASAP - DENV-2 NS2B-NS3 protease fluorescence single point” (2024).
In all, about 2,000 compounds went through this assay and about 110 (5.5%) showed an effect of 50% or more. Shown is part of a subset that was picked to be rich in strong results.

Target: Genome polyprotein (dengue virus type 2) (UniProt P29990)
[1] = Thailand/16681/1984, Concentration 25.0 uM, Number of replicates 1.0

With `CN(C)Cc1cc(C(=O)Nc2cc(Cl)cc(C(=O)NC(C)(C)CO)c2)ccn1` as the compound, how does the inhibition (Thailand/16681/1984, Concentration 49.5 uM, Number of replicates 2.0, Standard deviation 0.8373879793632091 %) read?
The inhibition was -0.805%.

What about the inhibition (Thailand/16681/1984, Concentration 99.01 uM, Number of replicates 2.0, Standard deviation 1.3878191722501325 %) of the same compound?
The inhibition was -0.768%.

What about the inhibition (Thailand/16681/1984, Concentration 198.0 uM, Number of replicates 2.0, Standard deviation 1.150645337077672 %) of the same compound?
Its inhibition is -0.077%.

How did the inhibition [1] turn out when `CN(Cc1ccc(N2CCOCC2)cc1)C(=O)C1CCN(c2ccc(C=O)cc2)CC1` was run?
The inhibition was 13.2%.

Which inhibition [1] does the source give for `CC(=O)N1CCC(N(C)C(=O)C2CCN(c3ccc(C=O)cc3)CC2)CC1` here?
The inhibition was 10.9%.

For `O=C(/C=C/c1ccccc1)C(=O)N1CCN(CCc2ccccc2)CC1`, which inhibition (Thailand/16681/1984, Concentration 49.5 uM, Number of replicates 2.0, Standard deviation 1.1058163895680901 %) is on record?
Its inhibition is -0.075%.

And the inhibition (Thailand/16681/1984, Concentration 99.01 uM, Number of replicates 2.0, Standard deviation 1.051850300329286 %)?
The inhibition was 3.22%.

What about the inhibition (Thailand/16681/1984, Concentration 198.0 uM, Number of replicates 2.0, Standard deviation 0.9821847629012651 %) of the same compound?
Its inhibition is 9.52%.

For `O=Cc1ccc(N2CCC(C(=O)N3CCOCC3)CC2)cc1`, which inhibition [1] is on record?
Its inhibition is 13.3%.

For `O=Cc1ccc(N2CCC(C(=O)N3CCN(CCc4ccccc4)CC3)CC2)cc1`, which inhibition [1] is on record?
Its inhibition is 33%.

Which inhibition (Thailand/16681/1984, Concentration 49.5 uM, Number of replicates 2.0, Standard deviation 0.14046836541625998 %) does the source give for `Nc1ccc(/C=C/C(=O)C(=O)N2CCN(CCc3ccccc3)CC2)cc1` here?
Its inhibition is 23.4%.

What about the inhibition (Thailand/16681/1984, Concentration 99.01 uM, Number of replicates 2.0, Standard deviation 0.26272659487750905 %) of the same compound?
The inhibition was 40.1%.

And the inhibition (Thailand/16681/1984, Concentration 198.0 uM, Number of replicates 2.0, Standard deviation 0.8058693227147314 %)?
The inhibition was 60.1%.

How did the inhibition (Thailand/16681/1984, Concentration 49.5 uM, Number of replicates 2.0, Standard deviation 1.4144964098734516 %) turn out when `O=C(/C=C/c1ccc(N2CCNCC2)cc1)C(=O)N1CCOCC1` was run?
Its inhibition is 1.52%.

And the inhibition (Thailand/16681/1984, Concentration 99.01 uM, Number of replicates 2.0, Standard deviation 0.4568300281843685 %)?
The inhibition was 5.18%.

What about the inhibition (Thailand/16681/1984, Concentration 198.0 uM, Number of replicates 2.0, Standard deviation 1.1436463049734074 %) of the same compound?
The inhibition was 13.3%.

`CN(C)c1ccc(/C=C/C(=O)C(=O)N2CCOCC2)cc1` was tested. Which inhibition (Thailand/16681/1984, Concentration 49.5 uM, Number of replicates 2.0, Standard deviation 1.4993650320557768 %) did it give?
The inhibition was 37.9%.

What about the inhibition (Thailand/16681/1984, Concentration 99.01 uM, Number of replicates 2.0, Standard deviation 1.3662996762867583 %) of the same compound?
The inhibition was 59.5%.

And the inhibition (Thailand/16681/1984, Concentration 198.0 uM, Number of replicates 2.0, Standard deviation 0.7538742729933879 %)?
Its inhibition is 78.8%.

How did the inhibition (Thailand/16681/1984, Concentration 49.5 uM, Number of replicates 2.0, Standard deviation 0.4887874545992688 %) turn out when `NCc1ccc(/C=C/C(=O)C(=O)N2CCOCC2)cc1` was run?
The inhibition was 28.7%.

What about the inhibition (Thailand/16681/1984, Concentration 99.01 uM, Number of replicates 2.0, Standard deviation 0.17235835687354284 %) of the same compound?
Its inhibition is 48.5%.

What about the inhibition (Thailand/16681/1984, Concentration 198.0 uM, Number of replicates 2.0, Standard deviation 0.3206181572929207 %) of the same compound?
Its inhibition is 70.2%.

Which inhibition (Thailand/16681/1984, Concentration 49.5 uM, Number of replicates 2.0, Standard deviation 1.242021000664882 %) does the source give for `CNC(=O)c1cc(Cl)ccc1NS(=O)(=O)c1[nH]ncc1C(=O)OC` here?
The inhibition was -1.06%.

What about the inhibition (Thailand/16681/1984, Concentration 99.01 uM, Number of replicates 2.0, Standard deviation 0.08117786480507469 %) of the same compound?
The inhibition was 0.923%.

What about the inhibition (Thailand/16681/1984, Concentration 198.0 uM, Number of replicates 2.0, Standard deviation 0.003820190349027435 %) of the same compound?
Its inhibition is 2.41%.

For `COc1cc(Cl)c(C)cc1NC(=O)C1CCN(c2ccc(C=O)cc2)CC1`, which inhibition [1] is on record?
The inhibition was 13.9%.

Which inhibition [1] does the source give for `CC(C)(CNC(=O)C1CCN(c2ccc(C=O)cc2)CC1)c1cccc(Cl)c1` here?
The inhibition was 10.4%.

For `N[C@H]1C[C@H](CNC(=O)[C@@H](NC(=O)OCc2ccccc2)c2ccc(OCc3ccccc3)cc2)C1`, which inhibition (Thailand/16681/1984, Concentration 49.5 uM, Number of replicates 2.0, Standard deviation 4.035148717327061 %) is on record?
Its inhibition is -7.81%.

And the inhibition (Thailand/16681/1984, Concentration 99.01 uM, Number of replicates 2.0, Standard deviation 3.6381547385610027 %)?
The inhibition was -5.23%.

And the inhibition (Thailand/16681/1984, Concentration 198.0 uM, Number of replicates 2.0, Standard deviation 2.7035240962471856 %)?
Its inhibition is 9.08%.

How did the inhibition [1] turn out when `O=Cc1ccc(N2CCC(C(=O)NC3C4CC5CC(C4)CC3C5)CC2)cc1` (stereo unspecified) was run?
The inhibition was 6.37%.

Which inhibition [1] does the source give for `CN(Cc1cccc2ccccc12)C(=O)C1CCN(c2ccc(C=O)cc2)CC1` here?
Its inhibition is 11.3%.

`Cc1c(C2CCNCC2)cnn1Cc1nnc(-c2ccccc2)o1` was tested. Which inhibition (Thailand/16681/1984, Concentration 49.5 uM, Number of replicates 2.0, Standard deviation 2.3622904402078886 %) did it give?
Its inhibition is -2.18%.

And the inhibition (Thailand/16681/1984, Concentration 99.01 uM, Number of replicates 2.0, Standard deviation 1.8884466143634908 %)?
Its inhibition is -1.86%.

And the inhibition (Thailand/16681/1984, Concentration 198.0 uM, Number of replicates 2.0, Standard deviation 1.0159128732525171 %)?
The inhibition was -0.491%.

How did the inhibition [1] turn out when `Cc1cccc(NC(=O)CNC(=O)C2CCN(c3ccc(C=O)cc3)CC2)c1C` was run?
The inhibition was 13%.

`Cc1cc(CO)c2cccc(Nc3cc(C)on3)c2n1` was tested. Which inhibition (Thailand/16681/1984, Concentration 49.95 uM, Number of replicates 2.0, Standard deviation 1.3194982141200182 %) did it give?
Its inhibition is 1.66%.

What about the inhibition (Thailand/16681/1984, Concentration 99.9 uM, Number of replicates 2.0, Standard deviation 1.2714193652686099 %) of the same compound?
Its inhibition is 2.71%.

How did the inhibition (Thailand/16681/1984, Concentration 49.95 uM, Number of replicates 2.0, Standard deviation 1.546456211659181 %) turn out when `Cc1cc(CO)c2cccc(NC(=O)COc3cccc(CN)c3)c2n1` was run?
The inhibition was 9.18%.

What about the inhibition (Thailand/16681/1984, Concentration 99.9 uM, Number of replicates 2.0, Standard deviation 0.8863913825569767 %) of the same compound?
The inhibition was 7.18%.

Which inhibition (Thailand/16681/1984, Concentration 49.95 uM, Number of replicates 2.0, Standard deviation 1.1262325758678584 %) does the source give for `Cc1cc(CO)c2cccc(Nc3cc(O)[nH]n3)c2n1` here?
Its inhibition is 32.3%.

What about the inhibition (Thailand/16681/1984, Concentration 99.9 uM, Number of replicates 2.0, Standard deviation 0.556697154318326 %) of the same compound?
Its inhibition is 51.5%.

How did the inhibition (Thailand/16681/1984, Concentration 49.95 uM, Number of replicates 2.0, Standard deviation 0.0008200090846279543 %) turn out when `Cc1cc(Cl)c2cccc(NC(=O)CCN)c2n1` was run?
Its inhibition is 99.2%.

What about the inhibition (Thailand/16681/1984, Concentration 99.9 uM, Number of replicates 2.0, Standard deviation 0.04112992935002318 %) of the same compound?
The inhibition was 98.9%.

For `Cc1cc(CO)c2cccc(CC(=O)Nc3cc(O)[nH]n3)c2n1`, which inhibition (Thailand/16681/1984, Concentration 49.95 uM, Number of replicates 2.0, Standard deviation 0.30186854167697036 %) is on record?
Its inhibition is 9.85%.

And the inhibition (Thailand/16681/1984, Concentration 99.9 uM, Number of replicates 2.0, Standard deviation 0.4943454438060974 %)?
Its inhibition is 27.1%.
